# Laboratory results as given in PubChem BioAssay AID1259415 (National Center for Advancing Translational Sciences (NCATS), 2018).
# The campaign covered roughly 410,000 compounds. About 18,000 (4.4%) were called active. Inconclusive results (about 7%) are left out. Rule as the data show it: active = activity change below about -60%; inconclusive = no clear call, values can overlap the other calls; inactive = above about -39%. For the sample, actives were picked, then their nearest neighbours and some compounds at random.
# Experiment: qHTS Assay for inhibitors of the human cytomegalovirus (HCMV)
# Conditions: HFF cells, HCMV-luciferase reporter, 72 h; at 57.5 µM; active compounds read low
# Source text: NCGC Assay Overview: Infection with human cytomegalovirus (HCMV) continues to pose significant threats for pregnant women and immunocompromised hosts. HCMV causes serious morbidity and mortality in transplant recipients, and congenital HCMV is the leading infectious cause of mental retardation and deafness in children. In the 1990s, the annual costs associated with the disease burden of congenital CMV were estimated at around $2 billion. A HCMV vaccine is not available yet and HCMV therapies result in intolerable side effects and emergence of drug resistant viruses. […] Towards this goal we have developed and characterized a luciferase HCMV reporter that was initially used in 96 well plates and then optimized to 1536-well plates for utilization in screening of the MLSMR collection, the NGCG diversity collection and the NCGC Pharmaceutical Collection of approved and investigational drugs.
# NCGC Assay Protocol Summary:
# This is a cell-based assay for HCMV inhibition in HFFs cells. The screening used 2 compound doses and the HCMV-luciferase at MOI of 1 PFU/cell. Cells were treated and infected with HCMV. At 72 h post infection cell lysates were collected and luciferase activity was determined using the Glomax-Multi + Detection System (Promega, Madison, WI). Data were normalized to the controls for basal activity (buffer only) and known HCMV inhibitors Salinmoycin.
# 1536-well assay protocol for the assay:
# (1) Add 3 ul CMV/HFF cell culture. 1000 cells/well in DMEM nirmal media.
# (2) Incubate 16 hr at 37C.
# (3) Add 23 nl control compound, 10uM of Salinomycin.
# (4) Add 23 nl compounds in DMSO solution.
# (5) Add 3 ul CMV suspension. Final 1 puf/ul, Virus stock 2000pfu/ul
# (6) Incubate 72 hrs at 37C.
# (7) Add 4 ul OneGlo Luc Reagent.
# (8) Incubate 5 min at room temperature.
# % is scaled to controls: 0 for no effect and ±100 for the full control effect.
row,SMILES,"activity change, negative = inhibition"
1,COc1ccc(CNc2c(CO)cnc3c2cnn3C)cc1,-66.6% (active)
2,C[C@H]1Cn2cnc(C(=O)N[C@@H](Cc3c[nH]c4ccccc34)C(=O)OC(C)(C)C)c2C(=O)N1,16% (inactive)
3,O=C1/C(=C/c2ccc(F)cc2)SC(=S)N1CCCC(=O)N1CCCCC1CCO (stereo unspecified),-100% (active)
4,CCc1ccc(S(=O)(=O)n2ccnc2)cc1,-4.04% (inactive)
5,CCOC(=O)c1ccc(NC(=O)CC2C(=O)N(c3cccc(OC)c3)C(=O)N2C2CCCCC2)cc1 (stereo unspecified),-1.63% (inactive)
6,COc1ccc(S(=O)(=O)N2C[C@H]3CON(C)[C@H]3C[C@H]2c2cccc(Br)c2)cc1,-8.56% (inactive)
7,CC(=O)Nc1cccc(NC(=O)CSc2nccn2Cc2ccc3c(c2)OCO3)c1,-12.3% (inactive)
8,CC(Cc1ccccc1)NCCC(c1ccccc1)c1ccccc1 (stereo unspecified),-91.4% (active)
9,O=C(CSc1nc(C2CC2)nc2ccccc12)Nc1ccc2c(c1)OCCO2,-71.4% (active)
10,CCCCN=C(N)/C(C(=O)OCC)=C(\O)c1ccc(OC)cc1,-26.4% (inactive)
11,O=C(Nc1nnc(C2CC(=O)N(c3ccc(Cl)cc3)C2)s1)c1ccco1 (stereo unspecified),5.75% (inactive)
12,CCOC(=O)c1c(-c2ccc(C)cc2C)csc1NC(=O)CSc1nnnn1C,-95.4% (active)
13,COc1ccc(C(F)(F)F)cc1NC(=O)c1sc2nc(-c3cccs3)ccc2c1N,14.5% (inactive)
14,COc1ccc2c(c1)C(C)=CC(C)(C)N2C(=O)Nc1ccccc1,-99.4% (active)
15,Cc1ccc(S(=O)(=O)Nc2ccc3ncccc3c2)cc1,-97.8% (active)
16,Cc1ccc(-n2c(SCC(=O)Nc3ncc(Cl)cc3Cl)nc3ccccc32)cc1,-98.7% (active)
17,CCCNC(=O)C1(C)CCN(Cc2ccc(Cl)c(Cl)c2)C1 (stereo unspecified),-29% (inactive)
18,Cc1cccc(C)c1NC(=O)C1CCCN1C(=O)OC(C)(C)C (stereo unspecified),-2.93% (inactive)
19,CC(C)OC(=O)c1sc2nc3c(cc2c1N)C(=O)CCC3,45.7% (inactive)
20,O=C(Nc1cccc(C(=O)O)c1)/C(=C\c1ccccc1)NC(=O)c1ccc(Br)o1,23.2% (inactive)
21,Cc1ccc(S(=O)(=O)NCC(=O)OCC(=O)N2CCc3ccccc32)cc1,-5.73% (inactive)
22,CCOC(=O)/C=C/C(=O)OCC(=O)NC(c1ccccc1)c1ccccc1,-66.5% (active)

row,SMILES,"activity change, negative = inhibition"
1,O=C(CCSCc1ccccc1F)N1CCN(c2ccc(Cl)cc2)CC1,-29.1% (inactive)
2,Cc1coc2cc3oc(=O)c(CCC(=O)O)c(C)c3cc12,-38.4% (inactive)
3,O=C(NC1CCCCC1)c1ccc2c(c1)N(Cc1ccc(Cl)cc1)C(=O)c1ccccc1S2=O (stereo unspecified),8.53% (inactive)
4,O=C1C=C(c2cccc(Cl)c2O)C[C@@H](c2ccc(F)cc2)C1,15.9% (inactive)
5,O=[N+]([O-])c1cc(-c2nc(-c3ccccc3)no2)ccc1NCc1ccco1,82.5% (inactive)
6,Cc1ccc(CNC(=O)CSc2c3c(nc4cc(Cl)ccc24)CCCC3)cc1,-19.8% (inactive)
7,O=C(NCCc1ccccc1)/C(=C\c1ccc([N+](=O)[O-])cc1)NC(=O)c1ccccc1,-102% (active)
8,Cc1oc(-c2ccccc2F)nc1CN1CCC(C(=O)NCCc2ccc(Cl)cc2)CC1,0.215% (inactive)
9,Cc1ccc(C(=O)Nc2nc(N)n(-c3ccccc3)n2)cc1,68.4% (inactive)
10,COc1cccc(C(=O)NC2=NC(c3ccc(N(C)C)cc3)CC(=O)N2)c1 (stereo unspecified),1.4% (inactive)
11,Cc1cc(N=CC2=C(O)CCCC2=O)no1,2.05% (inactive)
12,CC(OC(=O)/C=C/c1ccccc1)C(=O)Nc1ccc(C(N)=O)cc1 (stereo unspecified),-26.6% (inactive)
13,Cc1ccc(-c2nnc(CN3CCN(C)CC3)o2)cc1,145% (inactive)
14,Cc1cccc(NC(=O)C2CCCN2S(=O)(=O)c2cccc3nsnc23)c1C (stereo unspecified),31.6% (inactive)
15,COc1ccc(NC(C)=O)cc1NC(=O)CN1CCN(c2ccc(F)cc2)CC1,-5.69% (inactive)
16,O=c1c2cccnc2n(Cc2cccc(F)c2)c(=O)n1Cc1ccccc1Cl,-4.52% (inactive)
17,CCC(=O)Nc1ccccc1-c1nc2ccccc2n(CC(=O)Nc2ccc(C)c(C)c2)c1=O,4.84% (inactive)
18,CC(C)(C)OC(=O)N[C@H](C(=O)OC(C)(C)C)c1ccc(Br)cc1,-16.8% (inactive)
19,COc1ccc(CCNC(=O)c2ccc(CS(=O)(=O)c3ccc(Br)cc3)o2)cc1OC,-92.4% (active)
20,COc1ccc(-n2c(SCC(=O)Nc3sc4c(c3C#N)CCCC4)nnc2-c2ccc(O)cc2)cc1,-15.5% (inactive)
21,CCCOc1cccc(C(=O)Nc2cccc(NC(=O)c3ccc(C(C)(C)C)cc3)c2)c1,50.3% (inactive)
22,Cc1ccc(C)c(N2CCN(C(=O)Cn3ncc4c(=O)oc5ccc(C)cc5c43)CC2)c1,4.14% (inactive)

row,SMILES,"activity change, negative = inhibition"
1,CC(NCCc1ccc(S(N)(=O)=O)cc1)C(=O)NCc1ccccc1 (stereo unspecified),-27.8% (inactive)
2,CC(=O)NCC(=O)N1CCCC(C(=O)c2ccc3c4c(cccc24)CC3)C1 (stereo unspecified),2.3% (inactive)
3,COc1ccc(Cn2cc(C(=O)c3ccc(C)cc3)c(=O)c3cc(OC)c(OC)cc32)cc1,-22.1% (inactive)
4,Cc1ccc(Cl)cc1NC(=O)CSc1nccn1C,-11.3% (inactive)
5,CC(C(=O)N1CCN(c2ccccc2F)CC1)c1ccc([N+](=O)[O-])cc1 (stereo unspecified),-11.5% (inactive)
6,CC(C)c1ccc(NC(=O)c2cc(S(=O)(=O)N3CCc4ccccc4C3)ccc2F)cc1,3.74% (inactive)
7,Cc1cc(C)nc(NS(=O)(=O)c2ccc(NC(=O)c3cc(=O)c4ccc(C)c(C)c4o3)cc2)n1,-4.22% (inactive)
8,O=C(CSc1nc2ccccc2nc1Cc1ccccc1)N1CCCCC1,-18.6% (inactive)
9,CC(=O)NC(CC(=O)Nc1ccc(S(=O)(=O)N2CCOCC2)cc1)c1ccccc1 (stereo unspecified),0% (inactive)
10,COc1ccc(C(=O)Oc2cc(/C=N/NS(=O)(=O)c3ccc(C)cc3)ccc2OC)cc1,-102% (active)
11,CC(C)NC(=O)c1nn(-c2ccccc2F)nc1CO,-26.3% (inactive)
12,Cc1cc2nn(-c3ccc(Cl)cc3)nc2cc1NC(=O)C(C)C,-64.3% (active)
13,Cc1cccc(C)c1NC(=S)N1CCCCCC1,-64.3% (active)
14,CCOC(=O)c1cccc(NS(=O)(=O)c2cn(C)c(C)n2)c1,2.44% (inactive)
15,CCOc1ccc(-c2cc3c(=O)n(CC(=O)NCc4ccc(OC)cc4)ccn3n2)cc1,78.4% (inactive)
16,COc1ccc(-c2c(C)c3ccc(O)c(CN4CCCC4)c3oc2=O)cc1OC,8.47% (inactive)
17,CCOc1ccccc1N1CN(Cc2ccccc2)CNC1=S,-2.1% (inactive)
18,S=C(NN=Cc1ccccn1)Nc1ccccn1,279% (inactive)
19,COc1cc(CC(=O)Nc2nc(-c3ccc(F)c(F)c3)cs2)cc(OC)c1OC,-77.3% (active)
20,CCOc1ccc(-c2cc3nc(C4CCN(C(=O)OC(C)(C)C)CC4)c(C(=O)Nc4cccc(CC)c4)cn3n2)cc1,-18.2% (inactive)
21,Cc1cccc(-n2ncc(C(=O)N3CCC(C)CC3)c2C2CCN(C(=O)OC(C)(C)C)CC2)c1,0% (inactive)
22,CCCCn1c(N)c(N(CCC(C)C)C(=O)COC(=O)c2cccnc2OCC)c(=O)[nH]c1=O,-5.28% (inactive)

row,SMILES,"activity change, negative = inhibition"
1,CCc1c(C)sc(NC(=O)C2c3ccccc3Oc3ccccc32)c1C(=O)OC(C)C,23.5% (inactive)
2,O=C1CC(Sc2ncn[nH]2)C(=O)N1c1ccccc1 (stereo unspecified),-11.2% (inactive)
3,CCCCCOc1ccc(CSC2=NCCN2)cc1[N+](=O)[O-],9.19% (inactive)
4,Fc1ccccc1/C=N/Nc1cc(N2CCCCC2)ncn1,76.3% (inactive)
5,COc1cccc(/C=C2\Sc3ccc(C(=O)NCC4CCCO4)cc3N(C)C2=O)c1 (stereo unspecified),-14.4% (inactive)
6,COc1cc(NC(=O)Nc2ccc(C)cc2)cc([N+](=O)[O-])c1,-63.5% (active)
7,CC1=CC(=Cc2sc3ccccc3[n+]2C)C=C(C)O1,-100% (active)
8,CCOC(=O)c1ccc(NC2=CC(c3ccc(OCC)cc3)N(c3ccc(C(=O)OCC)cc3)C2=O)cc1 (stereo unspecified),18.7% (inactive)
9,COc1ccc(-c2nc3ccccc3s2)cc1NC(=O)COc1ccccc1C,47.9% (inactive)
10,O=C(NC1CCCCCC1)C1CCN(C(=O)c2ccc(Cl)cc2)CC1,-37.2% (inactive)
11,Cc1ccc(-n2cnc3cc(C(=O)NCCC4=CCCCC4)ccc32)cc1Cl,-19.6% (inactive)
12,COc1ccc(CCNC(=O)CCCn2c(=O)c3ccccc3n(Cc3ccc(F)cc3Cl)c2=O)cc1OC,12.1% (inactive)
13,c1ccc(C(=NNc2nc3ccccc3s2)c2ccccn2)cc1,-99.2% (active)
14,O=C(COC(=O)c1cncc(Br)c1)Nc1ccc(S(=O)(=O)N2CCOCC2)cc1,-8.88% (inactive)
15,O=C1NCC(Nc2ccccc2)C(=O)N1 (stereo unspecified),-7.88% (inactive)
16,COC1=CC=C2[C@H]3Cc4ccc(OC)c5c4[C@@]2(CCN3C)C1O5 (stereo partly specified),23.5% (inactive)
17,Cc1nnc(SCC(=O)Nc2cccc(N)c2)n1-c1ccccc1,5.74% (inactive)
18,CCOc1ccc(N2C(=O)CC(N(CCc3ccc(OC)c(OC)c3)C(=S)Nc3ccccc3)C2=O)cc1 (stereo unspecified),-67.5% (active)
19,CCOC(=O)c1cc(-c2ccccc2)n(CCC(=O)Nc2ccccc2CC)c1C,30.9% (inactive)
20,CCn1cc(NC(=O)Nc2ccc(OC)c(OC)c2)c(C(N)=O)n1,-11.8% (inactive)
